From PubChem BioAssay AID435006 (Sanford-Burnham Center for Chemical Genomics, 2010)
The campaign covered roughly 1,300 compounds. About 1,100 (85%) were called active. No stated cut-off is given here; in the data, active means inhibition above about 48%; inactive means the rest. So high a share suggests a set chosen from earlier hits. Only a sample is shown.

Assay: yeast-expressed human NALP3 blockade – luminescence, single concentration, confirmation (AID 435006)
Settings: yeast expressing human NALP3, luminescence; at 10 µM; stronger effect = higher value
In the case of `CCCCCCCCCCCCn1ccc(=N)cc1`, the inhibition is reported as 82.9% (active). For `O=C1/C(=C\c2ccc3c(c2)OCO3)N2CCC1CC2`, the inhibition was 59.5% (active). For `C[C@]12CCC3C(CC[C@H]4C[C@@H](O)CC[C@]34C)C1C[C@@H](O)[C@H]2O` (stereo partly specified), the inhibition was 53% (active). For `Cc1cc2ccccn2c1C(C[N+](=O)[O-])c1c(F)cccc1Cl` (stereo unspecified), the inhibition was 72.8% (active). In the case of `C[C@]12CCC3C(CC[C@H]4C[C@@H](O)CC[C@]34C)C1CC[C@@H]2O` (stereo partly specified), the inhibition is reported as 57.9% (active). In the case of `Cc1ccc(-c2nc3ccccc3c(=O)n2-c2ccc(Br)cn2)cc1`, the inhibition is reported as 73.3% (active).
